Results reported in PubChem BioAssay.
A number with no mark means an inactive call. For some of these results: Results with a measured potency or affinity are listed apart. Activity calls are given as the source filed them. Unless noted, the rule behind the calls is not given here.

Key:
[1] = antimalarial activity against Dd2 strain (AID 2302;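 active = growth inhibition above 50% at the single 2 µM test dose, taken to imply half-maximal potency below 2 µM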;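 note: 0% = DMSO untreated growth and 100% = chloroquine plus artemisinin killed control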); conditions: P. falciparum Dd2 in RBCs, LDH growth readout, 72 h; at 2 µM; active compounds read high
[2] = biological target: L-lactate dehydrogenase (Plasmodium falciparum (isolate CDC / Honduras)) (UniProt Q27743); assay: PfLDH activity inhibition – cell lysate, 3D7 strain, counter-screen for P. falciparum growth inhibition project (AID 2304);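 note: 0% = vehicle and 100% = reference inhibitor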; conditions: P. falciparum 3D7 crude extract, LDH APAD/NBT absorbance; at 2 µM; active compounds read high
L-lactate dehydrogenase (Plasmodium falciparum (isolate CDC / Honduras)), sequence (Q27743 whole entry, looked up): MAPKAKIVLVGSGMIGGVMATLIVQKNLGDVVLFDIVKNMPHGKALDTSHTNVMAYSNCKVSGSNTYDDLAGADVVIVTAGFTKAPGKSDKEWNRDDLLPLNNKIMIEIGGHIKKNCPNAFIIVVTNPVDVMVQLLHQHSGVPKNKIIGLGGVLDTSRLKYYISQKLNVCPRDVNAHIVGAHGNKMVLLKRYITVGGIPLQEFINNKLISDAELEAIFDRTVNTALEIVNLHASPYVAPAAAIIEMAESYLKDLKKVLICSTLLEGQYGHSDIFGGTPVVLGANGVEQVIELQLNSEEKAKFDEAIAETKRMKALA

[3] = inhibition of 3D7 malaria parasite growth – strain 3D7 (AID 2306);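 note: 0% = DMSO wells and 100% = chloroquine plus artemisinin control wells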; conditions: P. falciparum 3D7 erythrocytic growth, LDH absorbance, 72 h; at 2 µM; active compounds read high
[4] = biological target: Calcium-dependent protein kinase 1 (Plasmodium falciparum (isolate 3D7)) (UniProt P62344); assay: PfCDPK1 kinase inhibitors, biochemical, TCAMS library (AID 1159585; cut-off not given, nearly all actives have IC50 up to about 0.98 µM;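 note: inhibitors leave more ATP so luminescence rises with inhibition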); conditions: recombinant PfCDPK1, Kinase-Glo ATP depletion luminescence
Calcium-dependent protein kinase 1 (Plasmodium falciparum (isolate 3D7)), sequence (P62344 whole entry, looked up): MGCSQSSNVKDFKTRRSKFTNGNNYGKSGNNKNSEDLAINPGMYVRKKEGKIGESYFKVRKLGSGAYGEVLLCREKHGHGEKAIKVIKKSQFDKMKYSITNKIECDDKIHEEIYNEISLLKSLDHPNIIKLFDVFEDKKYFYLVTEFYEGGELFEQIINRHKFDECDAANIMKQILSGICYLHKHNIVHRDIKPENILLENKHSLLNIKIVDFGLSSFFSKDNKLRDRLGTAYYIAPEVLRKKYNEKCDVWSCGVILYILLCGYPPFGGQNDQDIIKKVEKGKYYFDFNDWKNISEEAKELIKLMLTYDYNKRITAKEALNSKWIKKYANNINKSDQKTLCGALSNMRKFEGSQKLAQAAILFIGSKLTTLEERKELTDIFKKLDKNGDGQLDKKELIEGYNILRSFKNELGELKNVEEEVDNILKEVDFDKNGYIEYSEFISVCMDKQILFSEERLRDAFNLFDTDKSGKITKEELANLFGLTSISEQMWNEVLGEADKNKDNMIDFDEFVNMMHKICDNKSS

[5] = biological target: Plasmodium falciparum protein kinase 6 (PK6, PF3D7_1337100) (UniProt Q8IDW1); assay: PfPK6 kinase inhibitors, biochemical, TCAMS library (AID 1159586); conditions: recombinant PfPK6, Kinase-Glo ATP depletion luminescence
Plasmodium falciparum protein kinase 6 (PK6, PF3D7_1337100), sequence (Q8IDW1 1-305): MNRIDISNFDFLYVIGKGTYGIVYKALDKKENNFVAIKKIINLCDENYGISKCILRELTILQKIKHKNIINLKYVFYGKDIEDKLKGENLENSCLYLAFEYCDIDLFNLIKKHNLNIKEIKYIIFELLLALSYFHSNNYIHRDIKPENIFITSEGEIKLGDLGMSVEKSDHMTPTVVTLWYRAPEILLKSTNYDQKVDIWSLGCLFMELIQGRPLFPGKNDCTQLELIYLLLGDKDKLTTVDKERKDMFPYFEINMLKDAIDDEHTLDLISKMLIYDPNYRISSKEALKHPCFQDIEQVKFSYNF

[6] = biological target: Protein kinase 7 (PK7), Plasmodium falciparum 3D7 (PF3D7_0213400) (UniProt Q7YTF7); assay: inhibition of Plasmodium PK7 catalytic activity – biochemical, TCAMS antimalarial set, Kinase-Glo luminescence (AID 1159587); conditions: recombinant PfPK7, Kinase-Glo ATP depletion luminescence
Protein kinase 7 (PK7), Plasmodium falciparum 3D7 (PF3D7_0213400), sequence (Q7YTF7 1-343): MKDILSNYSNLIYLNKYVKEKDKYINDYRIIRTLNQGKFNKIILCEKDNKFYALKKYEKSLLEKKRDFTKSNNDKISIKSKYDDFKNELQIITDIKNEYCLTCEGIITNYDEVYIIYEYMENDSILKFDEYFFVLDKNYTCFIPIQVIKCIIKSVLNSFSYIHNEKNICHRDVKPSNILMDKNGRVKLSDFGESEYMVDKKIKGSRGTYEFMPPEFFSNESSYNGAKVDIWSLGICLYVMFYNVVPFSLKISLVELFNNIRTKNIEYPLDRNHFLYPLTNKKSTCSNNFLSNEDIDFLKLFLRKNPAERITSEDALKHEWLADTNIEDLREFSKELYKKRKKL

[7] = biological target: Calcium-dependent protein kinase 4 (Plasmodium falciparum (isolate 3D7)) (UniProt Q8IBS5); assay: PfCDPK4 kinase inhibitors, biochemical, TCAMS library (AID 1159588; cut-off not given, nearly all actives have IC50 up to about 0.91 µM); conditions: recombinant PfCDPK4, Kinase-Glo ATP depletion luminescence
Calcium-dependent protein kinase 4 (Plasmodium falciparum (isolate 3D7)), sequence (Q8IBS5 whole entry, looked up): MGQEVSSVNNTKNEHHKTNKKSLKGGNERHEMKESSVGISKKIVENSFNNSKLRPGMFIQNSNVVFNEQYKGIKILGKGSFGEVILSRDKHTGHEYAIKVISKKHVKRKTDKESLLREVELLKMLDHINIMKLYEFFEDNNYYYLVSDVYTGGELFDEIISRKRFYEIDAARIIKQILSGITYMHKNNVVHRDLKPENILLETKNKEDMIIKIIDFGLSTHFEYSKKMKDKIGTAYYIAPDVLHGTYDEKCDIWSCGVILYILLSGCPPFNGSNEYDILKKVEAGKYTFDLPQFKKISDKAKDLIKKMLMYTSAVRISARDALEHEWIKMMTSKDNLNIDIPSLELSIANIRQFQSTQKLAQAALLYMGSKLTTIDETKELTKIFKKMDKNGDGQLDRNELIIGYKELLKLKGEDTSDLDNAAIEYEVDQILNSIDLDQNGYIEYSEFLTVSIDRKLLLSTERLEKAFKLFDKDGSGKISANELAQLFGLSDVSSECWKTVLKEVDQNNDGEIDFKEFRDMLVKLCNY

Row | SMILES | growth inhibition [1] | inhibition [2] | growth inhibition [3] | outcome [4] | outcome [5] | outcome [6] | outcome [7]
1 | Nc1nc(N)c2c(ccc3c2ccn3Cc2ccc3c(c2)OCO3)n1 | 95% (active) | -3% | 100% (active) | inactive | inactive | inactive | inactive
2 | CCCCNCCOc1ccc(-c2nc(-c3ccccc3)c(-c3ccccc3)[nH]2)cc1 | 34% | -5% | 100% (active) | inactive | inactive | inactive | inactive
3 | COc1ccc2c(CNCCCCCCNCc3c(OC)ccc4cc(OC)ccc34)c(OC)ccc2c1 | 79% (active) | -7% | 101% (active) | inactive | inactive | inactive | inactive
4 | CCOc1cc2ncnc(Nc3ccc(OCc4c(Cl)cccc4Cl)c(OC)c3)c2cc1OCC | 12% | 5% | 89% (active) | inactive | inactive | inactive | inactive
5 | Cc1cccc(Cn2ccc3c4c(N)nc(N)nc4ccc32)c1 | 98% (active) | 1% | 95% (active) | inactive | inactive | inactive | inactive
6 | COc1ccc2c(=O)c(Br)c(C)[nH]c2c1 | 74% (active) | -8% | 89% (active) | inactive | inactive | inactive | inactive
7 | Nc1nc(N)c(-c2ccccc2)c(=O)[nH]1 | -5% | 0% | 83% (active) | inactive | inactive | inactive | inactive
8 | COc1cccc2c(O)c(CNC3CCCCC3)ccc12 | 98% (active) | 3% | 100% (active) | inactive | inactive | inactive | inactive
9 | CCCOc1cc2c(cc1OCCC)C(C=Cc1ccc(Cl)cc1Cl)=NC(C)C2 (stereo not drawn) | 75% (active) | -5% | 90% (active) | inactive | inactive | inactive | inactive
10 | CCCc1cc(Cc2cnc(N)nc2N)cc2c1OC(C)(C)C2 | 3% | -1% | 89% (active) | inactive | inactive | inactive | inactive
11 | c1ccc2c(NCCOCCNc3c4ccccc4nc4ccccc34)c3ccccc3nc2c1 | -1% | 5% | 94% (active) | inactive | inactive | inactive | inactive
12 | CC(C)(C)OC(=O)N[C@@H](CS(=O)(=O)CCN=C(N)COCc1ccccc1)C(=O)OC(C)(C)C | 76% (active) | 4% | 88% (active) | inactive | inactive | inactive | inactive
13 | CCC1=C(C[C@H]2NCCc3cc(OC)c(OC)cc32)C[C@H]2c3cc(OC)c(OC)cc3CCN2C1 | 100% (active) | -2% | 102% (active) | inactive | inactive | inactive | inactive
14 | Nc1nc(N)c2c(Oc3cc(Cl)c(Cl)c(Cl)c3)cccc2n1 | 92% (active) | 4% | 101% (active) | inactive | inactive | inactive | inactive
15 | COc1ccc2nc3cc(Cl)ccc3c(Nc3ccc(Oc4ccc(Nc5c6ccc(Cl)cc6nc6ccc(OC)cc56)cc4)cc3)c2c1 | 93% (active) | 7% | 86% (active) | inactive | inactive | inactive | inactive
16 | COc1ccc(OC)c(CC2c3ccc(Br)c(O)c3CCN2C)c1 (stereo not drawn) | 97% (active) | -7% | 98% (active) | inactive | inactive | inactive | inactive
17 | Cc1cccc(-c2c(C)nc(N)nc2N)c1 | -9% | -6% | 88% (active) | inactive | inactive | inactive | inactive
18 | CCc1cccc(-c2cc(=N)n(C)c3nc(N)[nH]c(=O)c23)c1 | 28% | 3% | 85% (active) | inactive | inactive | inactive | inactive
19 | COc1cc2c(cc1OC)C(C)(C)CN1Cc3c(c(CO)c(OC)c(OC)c3OC)CC21 (stereo not drawn) | 9% | 2% | 95% (active) | inactive | inactive | inactive | inactive
20 | COc1ccc(Cc2cnc3nc(N)nc(N)c3c2C)cc1OC | 97% (active) | -5% | 93% (active) | inactive | inactive | inactive | inactive
21 | Cc1c(C(C)(C)C)ccc2nc(N)nc(N)c12 | -2% | -1% | 89% (active) | inactive | inactive | inactive | inactive
22 | CCCCC#Cc1cnc2nc(N)[nH]c(=O)c2n1 | 2% | 0% | 89% (active) | inactive | inactive | inactive | inactive
23 | NC(N)=NC(=O)Nc1ccc(Cl)c(C(F)(F)F)c1 | 13% | 3% | 100% (active) | inactive | inactive | inactive | inactive
24 | Cc1[nH]c(C)c(-c2ccc(Oc3ccc(Cl)cc3)cc2)c(=O)c1I | 49% | 5% | 88% (active) | inactive | inactive | inactive | inactive
25 | CCCOc1ccc(CNCCCCCCNCc2ccc(OCCC)c3ccccc23)c2ccccc12 | 96% (active) | -2% | 101% (active) | inactive | inactive | inactive | inactive

Row | SMILES | growth inhibition [1] | inhibition [2] | growth inhibition [3] | outcome [4] | outcome [5] | outcome [6] | outcome [7]
26 | CCOc1cc(Cc2cnc(N)nc2N)cc(Br)c1OC | 3% | 5% | 83% (active) | inactive | inactive | inactive | inactive
27 | CN(C)S(=O)(=O)n1ccc2c3c(N)nc(N)nc3ccc21 | -3% | -4% | 94% (active) | inactive | inactive | inactive | inactive
28 | Cc1[nH]c(C)c(-c2ccc(Oc3cccc(OC(F)(F)F)c3)cc2)c(=O)c1Cl | 97% (active) | -1% | 97% (active) | inactive | inactive | inactive | inactive
29 | Nc1ncc(-c2ccc(Br)cc2)c(N)n1 | 0% | 0% | 89% (active) | inactive | inactive | inactive | inactive
30 | Cc1[nH]c(C)c(-c2ccc(Sc3ccc(Cl)cc3)cc2)c(=O)c1Br | 97% (active) | 0% | 98% (active) | inactive | inactive | inactive | inactive
31 | Cc1[nH]c(C)c(-c2ccc(S(=O)(=O)c3ccc(Cl)cc3)cc2)c(=O)c1Br | 97% (active) | 5% | 97% (active) | inactive | inactive | inactive | inactive
32 | CCCCSc1ccc(CNCCCCCCNCc2ccc(SCCCC)c3ccccc23)c2ccccc12 | 48% | 0% | 94% (active) | inactive | inactive | inactive | inactive
33 | Nc1nc(N)c2c(ccc3[nH]c(-c4ccccc4Cl)nc32)n1 | 101% (active) | -1% | 101% (active) | inactive | inactive | inactive | inactive
34 | CCCc1cc2c3c(N)nc(N)nc3ccc2n1CC | 6% | -1% | 96% (active) | inactive | inactive | inactive | inactive
35 | Oc1ccc2c(CNC3CCCCC3)c(O)ccc2c1CNC1CCCCC1 | 101% (active) | -4% | 101% (active) | inactive | inactive | inactive | inactive
36 | CCOc1cc(OCC)c2ccccc2c1CNCCCCCCNCc1c(OCC)cc(OCC)c2ccccc12 | 89% (active) | 2% | 101% (active) | inactive | inactive | inactive | inactive
37 | COc1cc(Cc2cnc(N)nc2N)cc(OCCCC#N)c1OC | -1% | -3% | 86% (active) | inactive | inactive | inactive | inactive
38 | CCNC(=O)CCc1cccc(Br)c1 | 54% (active) | 6% | 89% (active) | inactive | inactive | inactive | inactive
39 | CCCCCCn1ccc2c3c(N)nc(N)nc3ccc21 | 91% (active) | 0% | 99% (active) | inactive | inactive | inactive | inactive
40 | COc1cc(Cc2cnc(N)nc2N)cc(OCCCC(=O)O)c1OC | -3% | 3% | 84% (active) | inactive | inactive | inactive | inactive
41 | CCN(Cc1cccc2ccccc12)c1ccc2nc(N)nc(N)c2c1 | 100% (active) | 3% | 100% (active) | inactive | inactive | inactive | inactive
42 | CC(C)Oc1ccc2ccccc2c1CNCCCCCCNCc1c(OC(C)C)ccc2ccccc12 | 90% (active) | -7% | 99% (active) | inactive | inactive | inactive | inactive
43 | CC(=NNc1nc2ccccc2s1)c1ccccn1 | 47% | -2% | 88% (active) | inactive | inactive | inactive | inactive
44 | CCN(CC)c1ccc2nc(N)nc(N)c2c1 | -2% | 2% | 93% (active) | inactive | inactive | inactive | inactive
45 | COc1cc(Cc2cnc3nc(N)nc(N)c3c2C)cc(OC)c1OC | 98% (active) | 1% | 95% (active) | inactive | inactive | inactive | inactive
46 | CN(Cc1cnc2nc(N)nc(N)c2n1)c1ccc(C(=O)N[C@H](CCC(=O)OC(C)(C)C)C(=O)N[C@@H](CCC(=O)OC(C)(C)C)C(=O)OC(C)(C)C)cc1 | 1% | -6% | 85% (active) | inactive | inactive | inactive | inactive
47 | COc1cc(Cc2cnc(N)nc2N)cc(OCCCCc2ccc([N+](=O)[O-])cc2)c1OC | 4% | -10% | 88% (active) | inactive | inactive | inactive | inactive
48 | C=CCOc1ccc(Cc2cnc(N)nc2N)cc1CCC | -1% | -1% | 93% (active) | inactive | inactive | inactive | inactive
49 | CCOc1cc2ncnc(Nc3ccc(OCc4ccccc4OC)c(OC)c3)c2cc1OCC | 52% (active) | -5% | 97% (active) | inactive | inactive | inactive | inactive
